Experimental data reported in PMC7862700, “An all-to-all approach to the identification of sequence-specific readers for epigenetic DNA modifications on cytosine”.

How the values were obtained:
Test in all cases: DAPPL (digital affinity profiling via proximity ligation, sequencing); 10 mM Tris-HCl pH 7.5, 50 mM NaCl, 1 mM DTT, 4% glycerol, room temperature, 30 min; GST-TFs on glutathione beads, 16-mer random dsDNA library, 0.1% formaldehyde crosslink after washing; high values mean tight binding
FLI1 = target: T1, FLI1 (Homo sapiens, UniProt Q01543 1-452); conditions: protein: recombinant; tags: N-terminal GST; dsDNA, one strand shown
T1 sequence: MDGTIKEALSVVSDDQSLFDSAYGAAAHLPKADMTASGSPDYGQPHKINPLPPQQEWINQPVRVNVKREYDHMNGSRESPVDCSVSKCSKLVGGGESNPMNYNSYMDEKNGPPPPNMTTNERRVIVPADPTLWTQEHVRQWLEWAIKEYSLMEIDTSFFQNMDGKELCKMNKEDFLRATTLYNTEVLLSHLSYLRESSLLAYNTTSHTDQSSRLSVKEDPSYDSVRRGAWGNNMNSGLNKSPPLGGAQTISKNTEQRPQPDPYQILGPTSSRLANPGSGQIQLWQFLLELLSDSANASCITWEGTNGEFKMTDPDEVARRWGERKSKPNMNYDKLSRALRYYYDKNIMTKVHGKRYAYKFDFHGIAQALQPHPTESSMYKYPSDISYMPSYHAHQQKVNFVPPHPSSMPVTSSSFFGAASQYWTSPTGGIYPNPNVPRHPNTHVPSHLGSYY
Summary of the method: (§1)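 Beads coated with glutathione captured GST-fused human transcription factors that had been expressed in yeast, and the factors were then given DNA barcodes and pooled with a tag-only sample. The pools were incubated with 200 nmole of a random double-stranded 16-mer DNA library in Tris/NaCl/DTT/glycerol buffer for 30 min at room temperature, washed, crosslinked with 0.1% formaldehyde and proximity-ligated with BsaI/T4 ligase at 37 °C for 1 h. PCR amplification and Illumina NextSeq500 sequencing came last. Binding signal is each hexamer's read frequency for a factor divided by its frequency for the tag-only sample.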

ELK1 = target: T2, ELK1 (Homo sapiens, UniProt P19419 1-428); conditions: protein: recombinant; tags: N-terminal GST; dsDNA, one strand shown
T2 sequence: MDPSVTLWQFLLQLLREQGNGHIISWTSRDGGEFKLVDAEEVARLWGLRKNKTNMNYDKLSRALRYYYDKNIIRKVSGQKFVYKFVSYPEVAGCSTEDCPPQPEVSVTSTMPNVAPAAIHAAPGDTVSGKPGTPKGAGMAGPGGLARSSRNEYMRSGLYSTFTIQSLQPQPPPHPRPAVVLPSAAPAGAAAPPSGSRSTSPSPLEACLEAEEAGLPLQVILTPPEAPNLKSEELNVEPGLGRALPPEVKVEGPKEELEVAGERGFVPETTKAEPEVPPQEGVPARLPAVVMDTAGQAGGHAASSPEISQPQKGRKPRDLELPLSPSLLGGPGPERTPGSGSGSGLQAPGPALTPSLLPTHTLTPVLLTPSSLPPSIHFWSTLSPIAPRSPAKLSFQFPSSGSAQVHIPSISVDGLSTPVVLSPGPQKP
Summary of the method: as §1

GABPA = target: T3, GABPA (Homo sapiens, UniProt Q06546 1-454); conditions: protein: recombinant; tags: N-terminal GST; dsDNA, one strand shown
T3 sequence: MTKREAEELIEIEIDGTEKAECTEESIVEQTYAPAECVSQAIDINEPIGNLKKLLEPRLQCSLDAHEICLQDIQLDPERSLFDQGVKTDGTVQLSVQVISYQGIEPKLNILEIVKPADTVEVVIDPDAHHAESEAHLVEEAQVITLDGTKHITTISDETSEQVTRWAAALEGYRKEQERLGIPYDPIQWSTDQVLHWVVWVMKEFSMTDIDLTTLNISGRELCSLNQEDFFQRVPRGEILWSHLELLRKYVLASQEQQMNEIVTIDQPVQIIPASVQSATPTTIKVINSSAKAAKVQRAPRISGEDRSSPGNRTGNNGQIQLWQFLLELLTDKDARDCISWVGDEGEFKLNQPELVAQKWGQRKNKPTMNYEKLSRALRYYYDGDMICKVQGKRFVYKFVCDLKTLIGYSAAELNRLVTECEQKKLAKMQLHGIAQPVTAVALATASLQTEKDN
Summary of the method: as §1

ERG = target: T4, ERG (Homo sapiens, UniProt P11308 1-479); conditions: protein: recombinant; tags: N-terminal GST; dsDNA, one strand shown
T4 sequence: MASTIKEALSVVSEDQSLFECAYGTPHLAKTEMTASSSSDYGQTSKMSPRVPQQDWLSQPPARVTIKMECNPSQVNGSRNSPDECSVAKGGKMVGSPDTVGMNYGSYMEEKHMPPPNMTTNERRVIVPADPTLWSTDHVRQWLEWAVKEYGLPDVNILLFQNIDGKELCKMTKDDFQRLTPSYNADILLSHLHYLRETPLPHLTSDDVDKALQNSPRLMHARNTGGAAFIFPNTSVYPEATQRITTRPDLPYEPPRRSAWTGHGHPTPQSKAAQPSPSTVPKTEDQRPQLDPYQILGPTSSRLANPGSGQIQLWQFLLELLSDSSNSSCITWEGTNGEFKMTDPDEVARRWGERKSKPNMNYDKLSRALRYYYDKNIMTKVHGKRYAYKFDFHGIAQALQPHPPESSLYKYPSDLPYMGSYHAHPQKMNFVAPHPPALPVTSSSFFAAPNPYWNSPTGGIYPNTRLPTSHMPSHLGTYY
Summary of the method: as §1

ELF1 = ELF1 (Homo sapiens, UniProt P32519 1-619); conditions: protein: recombinant; tags: N-terminal GST; dsDNA, one strand shown
Summary of the method: as §1

EHF = target: T5, EHF (Homo sapiens, UniProt Q9NZC4 1-300); conditions: protein: recombinant; tags: N-terminal GST; dsDNA, one strand shown
T5 sequence: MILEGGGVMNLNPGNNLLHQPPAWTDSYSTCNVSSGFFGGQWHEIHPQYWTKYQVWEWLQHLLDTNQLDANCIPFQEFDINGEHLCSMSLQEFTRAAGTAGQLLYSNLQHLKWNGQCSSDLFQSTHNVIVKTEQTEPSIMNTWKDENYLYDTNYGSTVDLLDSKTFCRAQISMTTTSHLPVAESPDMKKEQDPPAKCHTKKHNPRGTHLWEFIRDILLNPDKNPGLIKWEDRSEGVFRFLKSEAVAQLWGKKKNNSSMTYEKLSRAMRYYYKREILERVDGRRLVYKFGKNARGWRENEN
Summary of the method: as §1

SPI1 = SPI1 (Homo sapiens, UniProt P17947 1-270); conditions: protein: recombinant; tags: N-terminal GST; dsDNA, one strand shown
Summary of the method: as §1

SPIB = SPIB (Homo sapiens, UniProt Q01892 1-262); conditions: protein: recombinant; tags: N-terminal GST; dsDNA, one strand shown
Summary of the method: as §1

ELK3 = target: T6, ELK3 (Homo sapiens, UniProt P41970 1-407); conditions: protein: recombinant; tags: N-terminal GST; dsDNA, one strand shown
T6 sequence: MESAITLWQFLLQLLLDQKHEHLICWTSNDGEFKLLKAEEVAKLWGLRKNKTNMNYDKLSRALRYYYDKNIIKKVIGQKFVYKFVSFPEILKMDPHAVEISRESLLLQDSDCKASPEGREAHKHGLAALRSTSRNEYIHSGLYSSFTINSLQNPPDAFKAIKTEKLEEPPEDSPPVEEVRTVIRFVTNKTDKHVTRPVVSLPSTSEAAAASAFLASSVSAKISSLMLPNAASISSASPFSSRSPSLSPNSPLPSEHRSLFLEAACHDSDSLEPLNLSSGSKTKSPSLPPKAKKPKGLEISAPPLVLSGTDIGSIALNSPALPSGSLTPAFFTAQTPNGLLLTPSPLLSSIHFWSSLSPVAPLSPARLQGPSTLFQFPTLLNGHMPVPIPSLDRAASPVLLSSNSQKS
Summary of the method: as §1

FEV = target: T7, FEV (Homo sapiens, UniProt Q99581 1-238); conditions: protein: recombinant; tags: N-terminal GST; dsDNA, one strand shown
T7 sequence: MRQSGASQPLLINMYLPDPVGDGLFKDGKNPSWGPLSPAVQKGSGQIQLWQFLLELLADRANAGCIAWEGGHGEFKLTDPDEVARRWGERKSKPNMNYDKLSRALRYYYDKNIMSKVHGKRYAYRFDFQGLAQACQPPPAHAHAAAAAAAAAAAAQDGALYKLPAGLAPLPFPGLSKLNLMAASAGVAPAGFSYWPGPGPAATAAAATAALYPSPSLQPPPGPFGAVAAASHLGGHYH
Summary of the method: as §1

ETV5 = ETV5 (Homo sapiens, UniProt P41161 1-510); conditions: protein: recombinant; tags: N-terminal GST; dsDNA, one strand shown
Summary of the method: as §1

HSF1 = HSF1 (Homo sapiens, UniProt Q00613 1-529); conditions: protein: recombinant; tags: N-terminal GST; chain copies: 3; dsDNA, one strand shown
Summary of the method: as §1

SPIC = target: T8, SPIC (Homo sapiens, UniProt Q8N5J4 1-248); conditions: protein: recombinant; tags: N-terminal GST; dsDNA, one strand shown
T8 sequence: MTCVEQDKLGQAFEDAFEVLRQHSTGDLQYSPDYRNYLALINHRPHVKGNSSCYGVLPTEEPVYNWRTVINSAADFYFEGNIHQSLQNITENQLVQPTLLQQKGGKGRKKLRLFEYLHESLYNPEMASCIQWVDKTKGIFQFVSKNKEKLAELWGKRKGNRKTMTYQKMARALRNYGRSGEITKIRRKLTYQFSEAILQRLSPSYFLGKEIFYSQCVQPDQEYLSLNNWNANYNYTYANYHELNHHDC
Summary of the method: as §1

ELF4 = ELF4 (Homo sapiens, UniProt Q99607 1-663); conditions: protein: recombinant; tags: N-terminal GST; dsDNA, one strand shown
Summary of the method: as §1

ELK4 = target: T9, ELK4 (Homo sapiens, UniProt P28324-2 1-405); conditions: protein: recombinant; tags: N-terminal GST; dsDNA, one strand shown
T9 sequence: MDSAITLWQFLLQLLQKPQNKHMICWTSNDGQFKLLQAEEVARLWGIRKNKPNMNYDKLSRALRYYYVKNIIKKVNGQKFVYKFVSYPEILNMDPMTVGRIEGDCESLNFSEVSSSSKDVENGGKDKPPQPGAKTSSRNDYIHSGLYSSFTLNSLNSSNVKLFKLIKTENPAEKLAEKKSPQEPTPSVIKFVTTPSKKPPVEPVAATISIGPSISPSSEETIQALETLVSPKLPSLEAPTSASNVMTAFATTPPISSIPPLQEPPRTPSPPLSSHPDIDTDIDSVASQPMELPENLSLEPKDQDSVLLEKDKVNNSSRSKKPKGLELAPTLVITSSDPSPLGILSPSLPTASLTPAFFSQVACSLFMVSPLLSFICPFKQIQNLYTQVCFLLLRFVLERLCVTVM
Summary of the method: as §1

ETV2 = target: T10, ETV2 (Homo sapiens, UniProt O00321 1-342); conditions: protein: recombinant; tags: N-terminal GST; dsDNA, one strand shown
T10 sequence: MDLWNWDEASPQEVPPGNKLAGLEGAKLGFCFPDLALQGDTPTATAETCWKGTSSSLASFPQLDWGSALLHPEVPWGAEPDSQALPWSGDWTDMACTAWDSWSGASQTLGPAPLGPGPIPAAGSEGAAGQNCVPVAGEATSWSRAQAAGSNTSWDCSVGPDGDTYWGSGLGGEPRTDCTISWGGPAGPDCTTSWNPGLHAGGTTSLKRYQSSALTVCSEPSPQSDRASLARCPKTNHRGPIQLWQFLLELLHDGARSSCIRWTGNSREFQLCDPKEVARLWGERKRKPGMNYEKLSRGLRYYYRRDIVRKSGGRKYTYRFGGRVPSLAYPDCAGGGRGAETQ
Summary of the method: as §1

ELF3 = target: T11, ELF3 (Homo sapiens, UniProt P78545 1-371); conditions: protein: recombinant; tags: N-terminal GST; dsDNA, one strand shown
T11 sequence: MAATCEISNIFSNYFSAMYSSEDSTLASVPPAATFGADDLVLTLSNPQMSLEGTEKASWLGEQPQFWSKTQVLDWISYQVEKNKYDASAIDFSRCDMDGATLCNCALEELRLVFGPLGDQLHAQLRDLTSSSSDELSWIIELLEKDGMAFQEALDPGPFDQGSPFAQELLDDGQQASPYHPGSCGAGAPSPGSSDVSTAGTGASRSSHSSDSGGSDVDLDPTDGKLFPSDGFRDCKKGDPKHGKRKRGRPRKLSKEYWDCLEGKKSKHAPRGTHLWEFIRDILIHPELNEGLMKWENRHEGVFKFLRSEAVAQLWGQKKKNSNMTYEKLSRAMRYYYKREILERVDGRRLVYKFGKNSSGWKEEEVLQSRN
Summary of the method: as §1

CRX = CRX (Homo sapiens, UniProt O43186 1-299); conditions: protein: recombinant; tags: N-terminal GST; dsDNA, one strand shown
Summary of the method: as §1

ETV1 = ETV1 (Homo sapiens, UniProt P50549 1-477); conditions: protein: recombinant; tags: N-terminal GST; dsDNA, one strand shown
Summary of the method: as §1

CRX, sequence (O43186 whole entry): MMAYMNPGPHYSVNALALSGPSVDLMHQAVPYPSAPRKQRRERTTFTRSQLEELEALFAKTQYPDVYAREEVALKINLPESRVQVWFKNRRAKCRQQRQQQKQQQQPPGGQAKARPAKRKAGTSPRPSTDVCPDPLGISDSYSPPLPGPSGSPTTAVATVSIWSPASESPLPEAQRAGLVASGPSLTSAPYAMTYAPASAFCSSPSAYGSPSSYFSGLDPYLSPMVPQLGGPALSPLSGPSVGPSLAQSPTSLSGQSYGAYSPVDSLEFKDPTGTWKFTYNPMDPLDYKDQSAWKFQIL
ETV5, sequence (P41161 whole entry): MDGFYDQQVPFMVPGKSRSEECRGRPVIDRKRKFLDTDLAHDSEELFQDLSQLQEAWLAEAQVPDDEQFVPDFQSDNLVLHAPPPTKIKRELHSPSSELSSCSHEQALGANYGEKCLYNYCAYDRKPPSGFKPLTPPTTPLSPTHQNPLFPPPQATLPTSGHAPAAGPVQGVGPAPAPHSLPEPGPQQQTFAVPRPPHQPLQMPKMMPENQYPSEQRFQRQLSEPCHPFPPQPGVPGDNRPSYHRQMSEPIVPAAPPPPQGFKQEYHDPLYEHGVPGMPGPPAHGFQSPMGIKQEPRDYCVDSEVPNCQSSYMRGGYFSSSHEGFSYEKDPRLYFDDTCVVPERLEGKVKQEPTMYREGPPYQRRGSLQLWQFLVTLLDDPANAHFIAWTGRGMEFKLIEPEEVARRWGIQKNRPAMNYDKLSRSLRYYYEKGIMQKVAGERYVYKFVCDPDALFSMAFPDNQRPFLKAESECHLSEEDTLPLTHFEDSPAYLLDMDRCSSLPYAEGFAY
ETV1, sequence (P50549 whole entry): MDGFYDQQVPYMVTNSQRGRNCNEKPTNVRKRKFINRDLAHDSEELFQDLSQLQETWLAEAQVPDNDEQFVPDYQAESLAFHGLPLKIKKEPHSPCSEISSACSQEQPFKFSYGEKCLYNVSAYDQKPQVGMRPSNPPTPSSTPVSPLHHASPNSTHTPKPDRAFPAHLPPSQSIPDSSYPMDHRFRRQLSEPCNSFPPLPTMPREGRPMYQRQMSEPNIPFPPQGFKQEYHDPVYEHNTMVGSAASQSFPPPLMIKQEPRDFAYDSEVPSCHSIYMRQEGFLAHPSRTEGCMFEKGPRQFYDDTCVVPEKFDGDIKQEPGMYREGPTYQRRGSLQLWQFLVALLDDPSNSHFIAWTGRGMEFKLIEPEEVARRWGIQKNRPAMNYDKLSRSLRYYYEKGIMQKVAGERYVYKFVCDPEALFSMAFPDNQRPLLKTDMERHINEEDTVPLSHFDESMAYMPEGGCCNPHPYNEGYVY
SPIB, sequence (Q01892 whole entry): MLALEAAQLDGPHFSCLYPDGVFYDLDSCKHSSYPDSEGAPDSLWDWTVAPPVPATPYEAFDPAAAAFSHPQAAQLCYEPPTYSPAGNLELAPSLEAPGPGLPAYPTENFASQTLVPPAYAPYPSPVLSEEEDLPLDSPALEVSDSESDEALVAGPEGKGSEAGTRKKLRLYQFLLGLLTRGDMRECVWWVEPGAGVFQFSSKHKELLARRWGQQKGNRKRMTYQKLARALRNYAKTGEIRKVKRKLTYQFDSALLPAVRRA
ELF4, sequence (Q99607 whole entry): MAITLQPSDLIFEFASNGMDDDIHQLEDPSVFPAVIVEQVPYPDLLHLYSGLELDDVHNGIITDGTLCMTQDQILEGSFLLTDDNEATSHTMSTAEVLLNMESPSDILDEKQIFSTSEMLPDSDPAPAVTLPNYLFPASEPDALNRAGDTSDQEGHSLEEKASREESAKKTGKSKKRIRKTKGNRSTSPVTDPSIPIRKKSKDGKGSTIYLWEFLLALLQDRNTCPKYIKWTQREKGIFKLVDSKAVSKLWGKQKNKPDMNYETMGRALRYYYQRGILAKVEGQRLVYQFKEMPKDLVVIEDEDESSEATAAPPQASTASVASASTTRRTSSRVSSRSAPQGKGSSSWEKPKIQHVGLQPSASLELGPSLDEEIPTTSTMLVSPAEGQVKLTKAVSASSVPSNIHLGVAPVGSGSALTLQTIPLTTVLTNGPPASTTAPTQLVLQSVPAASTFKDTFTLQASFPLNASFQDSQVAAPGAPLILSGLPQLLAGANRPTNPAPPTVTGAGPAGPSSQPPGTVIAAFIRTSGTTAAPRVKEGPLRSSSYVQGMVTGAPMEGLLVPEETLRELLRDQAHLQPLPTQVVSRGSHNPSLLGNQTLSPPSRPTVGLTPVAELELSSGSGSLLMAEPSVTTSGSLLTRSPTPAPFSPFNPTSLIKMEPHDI
HSF1, sequence (Q00613 whole entry): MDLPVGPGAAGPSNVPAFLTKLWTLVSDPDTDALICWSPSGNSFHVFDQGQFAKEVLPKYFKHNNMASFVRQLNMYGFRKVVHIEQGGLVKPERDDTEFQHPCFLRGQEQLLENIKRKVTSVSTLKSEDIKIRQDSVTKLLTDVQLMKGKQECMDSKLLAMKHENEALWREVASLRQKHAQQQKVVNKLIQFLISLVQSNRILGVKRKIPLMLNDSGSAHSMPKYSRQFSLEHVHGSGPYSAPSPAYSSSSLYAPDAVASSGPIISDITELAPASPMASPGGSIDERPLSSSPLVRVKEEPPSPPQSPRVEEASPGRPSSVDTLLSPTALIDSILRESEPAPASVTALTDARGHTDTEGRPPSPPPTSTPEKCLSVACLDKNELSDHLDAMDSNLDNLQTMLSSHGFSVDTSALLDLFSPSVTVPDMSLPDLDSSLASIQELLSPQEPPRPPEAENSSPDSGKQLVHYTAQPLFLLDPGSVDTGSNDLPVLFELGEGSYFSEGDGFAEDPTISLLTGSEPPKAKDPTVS
ELF1, sequence (P32519 whole entry): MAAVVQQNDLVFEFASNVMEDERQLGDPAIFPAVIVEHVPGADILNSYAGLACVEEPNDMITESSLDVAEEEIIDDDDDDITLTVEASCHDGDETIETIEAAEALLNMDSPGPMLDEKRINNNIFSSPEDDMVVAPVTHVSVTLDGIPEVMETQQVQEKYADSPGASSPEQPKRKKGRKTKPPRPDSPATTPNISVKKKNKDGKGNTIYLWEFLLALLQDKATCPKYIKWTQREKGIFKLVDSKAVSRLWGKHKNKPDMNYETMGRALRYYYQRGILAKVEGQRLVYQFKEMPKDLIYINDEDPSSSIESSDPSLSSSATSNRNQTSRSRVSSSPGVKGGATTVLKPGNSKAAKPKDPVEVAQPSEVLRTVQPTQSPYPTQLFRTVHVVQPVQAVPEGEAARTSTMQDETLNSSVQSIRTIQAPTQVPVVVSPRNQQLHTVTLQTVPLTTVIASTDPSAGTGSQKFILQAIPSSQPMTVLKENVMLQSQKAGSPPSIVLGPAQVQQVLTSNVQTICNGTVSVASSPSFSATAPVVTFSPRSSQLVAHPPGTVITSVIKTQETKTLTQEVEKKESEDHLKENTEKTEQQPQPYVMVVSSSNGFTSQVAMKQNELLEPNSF

For ATTCTG, the binding signal (FLI1) was 1.35 fold enrichment (6-mer frequency, TF over GST control), the binding signal (ELK1) was 1.23 fold enrichment (6-mer frequency, TF over GST control) and the binding signal (GABPA) was 1.33 fold enrichment (6-mer frequency, TF over GST control). The binding signal (ERG) was 1.21 fold enrichment (6-mer frequency, TF over GST control), the binding signal (ELF1) was 1.26 fold enrichment (6-mer frequency, TF over GST control) and the binding signal (EHF) was 1.34 fold enrichment (6-mer frequency, TF over GST control). The binding signal (SPI1) was 1.27 fold enrichment (6-mer frequency, TF over GST control), the binding signal (SPIB) was 1.15 fold enrichment (6-mer frequency, TF over GST control) and the binding signal (ELK3) was 1.37 fold enrichment (6-mer frequency, TF over GST control). The binding signal (FEV) was 1.23 fold enrichment (6-mer frequency, TF over GST control), the binding signal (ETV5) was 1.29 fold enrichment (6-mer frequency, TF over GST control) and the binding signal (HSF1) was 2.18 fold enrichment (6-mer frequency, TF over GST control). For the same sequence, the binding signal (SPIC) was 1.11 fold enrichment (6-mer frequency, TF over GST control), the binding signal (ELF4) was 1.37 fold enrichment (6-mer frequency, TF over GST control) and the binding signal (ELK4) was 1.38 fold enrichment (6-mer frequency, TF over GST control). For the same sequence, the binding signal (ETV2) was 1.43 fold enrichment (6-mer frequency, TF over GST control), the binding signal (ELF3) was 1.08 fold enrichment (6-mer frequency, TF over GST control) and the binding signal (CRX) was 1.5 fold enrichment (6-mer frequency, TF over GST control). The binding signal (ETV1) was 1.45 fold enrichment (6-mer frequency, TF over GST control).
